Laboratory results from PubChem BioAssay (Tox21).
Values without a mark were called inactive. Activity calls are given as the source filed them. The call rests on the fitted dose curve; in most records, active means well fitted curve in the direction sought with a large enough effect in the repeat runs; inconclusive means weak or mixed curves; inactive means flat fitted curve, though single readings scatter.

Assay: qHTS assay to test for compound auto fluorescence at 535 nm (green) in HepG2 cells (AID 720675)
Conditions: green autofluorescence 485/535 nm, 1 h; series mostly up to 91.3 µM; fluorescence, % of fluorescein control: at the top concentration
Description: National Center for Advancing Translational Sciences [NCATS]
NIH Chemical Genomics Center [NCGC]
U.S. Environmental Protection Agency [EPA]
National Institutes of Environmental Health Sciences [NIEHS]
National Toxicology Program [NTP]
U.S. Food and Drug Administration [FDA]
Compound auto fluorescence often interferes with screening of the compound library against various biological targets and signaling pathways. Some of these compounds may have fluorophoric properties. Such properties may interfere with the assay outputs resulting in false positives and/or negatives. To decrease such complications and ensure the compound activities are relevant in terms of biological response, the Tox21 10K compound library was screened for auto fluorescence.
From the fluorophores used as reporter signals in our screening assays, the auto fluorescence equivalencies of compounds against three fluorophores have been evaluated: Triamterene, Fluorescein and Rose Bengal sodium for blue, green and red fluorescence, respectively. The fluorescence intensities were measured using Excitation/Emission wavelengths at 405/460nm, 485/535nm and 540/590nm for blue, green and red labels, respectively. This assay includes the green fluorescence data.
Tox21 Assay Protocol Summary:
2,000 HepG2 cells in 5 uL of culture medium (MEM containing 10% FBS) per well were dispensed into black wall/clear bottom 1536-well plates using a Multidrop Combi Dispenser (ThermoFisher Scientific, Waltham, MA). The assay plates were incubated overnight at 37 C to allow cell attachment to the well bottom, followed by the transfer of 23 nL compound or DMSO vehicle by a pintool work station (Kalypsys , San Diego, CA). After the assay plates were incubated for 1 hr at 37 C and 5% CO2, fluorescence intensities in the assay plates were measured by an Envision (PerkinElmer, Shelton, CT) plate reader using three labels for measuring blue, green and red fluorescence at […] 460, 535 and 590 nm respectively.
On the % scale 0 is the no-effect control and ±100 the full control effect.

Q: Which “fluorescence, % of fluorescein control” value does the source give for `CC(C)CCOC(=O)CC(C)C` here?
A: Its value is 0.161%.

Q: With `CC(=O)N[C@@H](CCC(N)=O)C(=O)O` as the compound, how does the “fluorescence, % of fluorescein control” value read?
A: Its value is 0.102% [at 46 µM].

Q: For `C[C@H](O)C(=O)Nc1c(I)c(C(=O)NC(CO)CO)c(I)c(C(=O)NC(CO)CO)c1I`, which fluorescence, % of fluorescein control is on record?
A: The fluorescence, % of fluorescein control was 0.0325% [at 18.6 µM].

Q: With `Nc1ccc2cc(S(=O)(=O)O)ccc2c1` as the compound, how does the “fluorescence, % of fluorescein control” value read?
A: The value was -0.366%.

Q: With `CCCCCCC(CCCCCCCCCCC(=O)OCC(COC(C)=O)OC(C)=O)OC(C)=O` (stereo not given) as the compound, how does the “fluorescence, % of fluorescein control” value read?
A: Its value is 0.125% [at 46 µM].

Q: With `COc1cccc(Br)c1` as the compound, how does the “fluorescence, % of fluorescein control” value read?
A: The value was 0.0428%.

Q: For `N#CCN(CC#N)CCN(CC#N)CC#N`, which “fluorescence, % of fluorescein control” value is on record?
A: Its value is -0.0797%.

Q: With `Cc1ccc(N)cc1[N+](=O)[O-]` as the compound, how does the “fluorescence, % of fluorescein control” value read?
A: Its value is -0.0104%.

Q: For `CCO[Si](C)(OCC)OCC`, which “fluorescence, % of fluorescein control” value is on record?
A: The value was -0.192%.

Q: With `COC(=O)[C@H]1[C@H]2C[C@@H]3c4[nH]c5cc(OC)ccc5c4CCN3C[C@H]2C[C@@H](OC(=O)COc2ccc(OC)cc2)[C@@H]1OC` as the compound, how does the “fluorescence, % of fluorescein control” value read?
A: The value was 0.88% [at 46 µM].

Q: For `CC(=O)CCc1ccc(O)cc1`, which “fluorescence, % of fluorescein control” value is on record?
A: Its value is -0.0576%.

Q: Which “fluorescence, % of fluorescein control” value does the source give for `CC(C)CCCCCCN` here?
A: The value was 0.187%.

Q: With `COc1cc(C)cc(O)c1` as the compound, how does the “fluorescence, % of fluorescein control” value read?
A: The value was -0.0076%.

Q: For `CCCCC=O`, which “fluorescence, % of fluorescein control” value is on record?
A: Its value is -0.0413%.

Q: For `c1ccc(SCCSc2ccccc2)cc1`, which “fluorescence, % of fluorescein control” value is on record?
A: The value was 0.0052%.

Q: Which “fluorescence, % of fluorescein control” value does the source give for `C=C(C)C(=O)NCCCN(C)C` here?
A: The value was 0.0642%.

Q: For `Nc1cc(N)cc(C(=O)O)c1`, which “fluorescence, % of fluorescein control” value is on record?
A: Its value is 3.56%.

Q: Which “fluorescence, % of fluorescein control” value does the source give for `C=CCOc1nc(OCC=C)nc(OCC=C)n1` here?
A: The value was -0.0653%.

Q: Which “fluorescence, % of fluorescein control” value does the source give for `CC/C=C\C#N` here?
A: Its value is -0.0498%.

Q: For `C1CCCCCCCCCCC1`, which fluorescence, % of fluorescein control is on record?
A: The fluorescence, % of fluorescein control was -0.001% [at 18.6 µM].

Q: Which “fluorescence, % of fluorescein control” value does the source give for `CC/C=C\CCCCO` here?
A: The value was -0.0079%.

Q: For `NS(=O)(=O)c1cc(C2(O)NC(=O)c3ccccc32)ccc1Cl` (stereo not given), which fluorescence, % of fluorescein control is on record?
A: Its fluorescence, % of fluorescein control is 7.3e-05% [at 18.6 µM].

Q: Which “fluorescence, % of fluorescein control” value does the source give for `OCCN1C[C@H](O)[C@@H](O)[C@H](O)[C@H]1CO` here?
A: The value was 0.0265% [at 46 µM].

Q: Which “fluorescence, % of fluorescein control” value does the source give for `Cn1cnc2c(=O)[nH]c(N)nc21` here?
A: Its value is -0.0118%.

Q: With `CSc1nc(NC2CC2)nc(NC(C)(C)C)n1` as the compound, how does the “fluorescence, % of fluorescein control” value read?
A: The value was 0.0873%.

Q: For `CCN1CCN(c2cc3c(cc2F)c(=O)c(C(=O)O)cn3C2CC2)CC1`, which “fluorescence, % of fluorescein control” value is on record?
A: The value was 0.0377% [at 46 µM].

Q: For `Fc1ccccc1-c1ccccc1`, which “fluorescence, % of fluorescein control” value is on record?
A: The value was 0.0083% [at 95.7 µM].

Q: With `CCC(C)OC(=O)N1CCCCC1CCO` (stereo not given) as the compound, how does the “fluorescence, % of fluorescein control” value read?
A: Its value is 0.0061%.

Q: With `C=C(C)[C@@H]1CCC2=CC(=O)C[C@@H](C)[C@]2(C)C1` as the compound, how does the “fluorescence, % of fluorescein control” value read?
A: The value was 0.039%.

Q: With `CC12CCC(CC1=O)C2(C)C` (stereo not given) as the compound, how does the “fluorescence, % of fluorescein control” value read?
A: The value was 0.0309%.

Q: With `CC1CCN(CCCC(=O)c2ccc(F)cc2)CC1` as the compound, how does the “fluorescence, % of fluorescein control” value read?
A: The value was 0.0022% [at 46 µM].

Q: With `Cc1ccccc1Br` as the compound, how does the “fluorescence, % of fluorescein control” value read?
A: Its value is -0.0072%.

Q: With `CCCCCCCCCCCCCCCCCC(=O)OCCCCCCCCCCCCCC(C)C` as the compound, how does the “fluorescence, % of fluorescein control” value read?
A: The value was -0.0244%.

Q: Which “fluorescence, % of fluorescein control” value does the source give for `CC(=O)NC(Cc1ccccc1)C(=O)O` (stereo not given) here?
A: The value was -0.0021% [at 46 µM].

Q: With `CC(=O)c1ccc(C)cc1` as the compound, how does the “fluorescence, % of fluorescein control” value read?
A: The value was -0.0385%.

Q: Which “fluorescence, % of fluorescein control” value does the source give for `CCCOCC(C)OCC(C)O` (stereo not given) here?
A: Its value is 0.0121% [at 95.7 µM].

Q: Which outcome does the source give for `[O-][N+](=Nc1ccccc1)c1ccccc1` here?
A: Its outcome is “inactive”.

Q: With `CC(C)(C)CC(C)(C)N` as the compound, how does the “fluorescence, % of fluorescein control” value read?
A: The value was 0.0137%.

Q: With `N#CC1(O)CCCCC1` as the compound, how does the “fluorescence, % of fluorescein control” value read?
A: The value was 0.0763%.

Q: With `COc1cccc(OC)c1` as the compound, how does the “fluorescence, % of fluorescein control” value read?
A: Its value is -0.0004%.
